Laboratory results from PubChem BioAssay (EPA / NIEHS).
Active and inactive are the calls of the source. Rule for the calls: active = hit-call score of the fitted dose curve at least 0.9, where 1 is the maximum; inactive = score below 0.9.

Legend:
[1] = ATG_CRE_CIS: Attagene CIS-FACTORIAL HepG2 Assay for human cAMP Responsive Element (CRE) binding protein 3 (AID 2282926); conditions: HepG2 CRE cis-reporter, Attagene multiplexed mRNA; actives raise or lower the signal
Method in brief: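 HepG2 cells transiently transfected with cis-element-driven multiple reporter transcription units; CRE reporter mRNA measured 24 h after dosing by RT-PCR, 6-FAM labelling, HpaI digestion and capillary electrophoresis. Bidirectional fit versus DMSO baseline.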

[2] = molecular target: CCAAT/enhancer-binding protein beta (Homo sapiens) (UniProt P17676); experiment: ATG_C_EBP_CIS: Attagene CIS-FACTORIAL HepG2 Assay for human CCAAT/Enhancer Binding Protein (C/EBP) beta (AID 2282927); conditions: HepG2 Attagene cis-factorial transcription factor reporter; actives raise or lower the signal
Sequence of CCAAT/enhancer-binding protein beta (Homo sapiens) (P17676 whole entry, looked up): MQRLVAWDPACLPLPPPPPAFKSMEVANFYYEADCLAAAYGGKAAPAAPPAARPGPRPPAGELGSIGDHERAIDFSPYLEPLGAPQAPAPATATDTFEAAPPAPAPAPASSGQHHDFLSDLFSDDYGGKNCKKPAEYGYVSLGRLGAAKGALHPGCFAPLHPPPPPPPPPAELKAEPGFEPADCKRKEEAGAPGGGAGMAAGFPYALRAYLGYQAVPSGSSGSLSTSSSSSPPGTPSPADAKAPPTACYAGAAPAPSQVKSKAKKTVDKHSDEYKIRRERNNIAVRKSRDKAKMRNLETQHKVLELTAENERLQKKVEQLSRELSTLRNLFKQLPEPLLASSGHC
Method in brief: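 RT-PCR/capillary electrophoresis fluorescence of reporter mRNA, 24 h post-dose, in HepG2 cells carrying transfected cis-promoter reporter units. Bidirectional curve fitting against DMSO baseline captures gain or loss of signal.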

[3] = ATG_CMV_CIS: Attagene CIS-FACTORIAL HepG2 Assay for human CMV (Internal Marker) (AID 2282928); conditions: HepG2 CMV promoter reporter, transcription factor profiling; actives raise or lower the signal;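 note: endpoint acts as a background internal control marker rather than a target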
Method in brief: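 Cell system: HepG2, transiently transfected multiple reporter units under cis promoters. Exposure: 24 h. Detection: RT-PCR, FAM labeling, HpaI digestion, capillary electrophoresis. Analysis: bidirectional, DMSO baseline.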

[4] = ATG_AP_2_CIS: Attagene CIS-FACTORIAL HepG2 Assay for human Activator Protein 2 (AP-2) (AID 2282932); conditions: HepG2 AP-2 cis-reporter, Attagene transcription factor profiling; actives raise or lower the signal
Method in brief: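 HepG2 cells were transiently transfected with multiple cis-promoter reporter transcription units and dosed for 24 h. Reporter mRNA was measured by RT-PCR with capillary electrophoresis fluorescence; bidirectional fits relative to DMSO baseline.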

[5] = ATG_BRE_CIS: Attagene CIS-FACTORIAL HepG2 Assay for human Bone Morphogenetic Protein (BMP) Response Element (BRE) (AID 2282933); conditions: HepG2 BMP response element reporter, Attagene transcription factor profiling; actives raise or lower the signal
Method in brief: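 Gain- or loss-of-signal was derived by bidirectional fitting against DMSO controls. The signal came from reporter mRNA, measured by RT-PCR and capillary electrophoresis, in HepG2 cells transiently carrying multiple reporter units and dosed for 24 h.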

[6] = molecular target: Transcription factor E2F1 (Homo sapiens) (UniProt Q01094); experiment: ATG_E2F_CIS: Attagene CIS-FACTORIAL HepG2 Assay for human E2F Transcription Factor 1 (AID 2282935); conditions: HepG2 Attagene cis-reporter, E2F reporter RNA transcripts; actives raise or lower the signal
Sequence of Transcription factor E2F1 (Homo sapiens) (Q01094 whole entry, looked up): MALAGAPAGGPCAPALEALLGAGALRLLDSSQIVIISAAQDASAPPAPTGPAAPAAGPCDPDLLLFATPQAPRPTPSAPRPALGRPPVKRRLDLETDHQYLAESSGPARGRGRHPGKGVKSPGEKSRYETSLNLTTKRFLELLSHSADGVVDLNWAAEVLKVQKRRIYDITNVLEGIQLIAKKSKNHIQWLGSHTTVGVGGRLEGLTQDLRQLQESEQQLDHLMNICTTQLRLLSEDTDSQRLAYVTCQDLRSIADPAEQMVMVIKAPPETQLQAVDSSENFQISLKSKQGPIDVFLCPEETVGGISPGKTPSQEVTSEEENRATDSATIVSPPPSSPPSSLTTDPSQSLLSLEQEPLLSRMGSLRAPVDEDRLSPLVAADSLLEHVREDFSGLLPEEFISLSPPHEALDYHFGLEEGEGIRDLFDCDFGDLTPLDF
Method in brief: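 HepG2 cells transiently transfected with multiplexed cis-element reporter units, dosed for 24 h. Reporter mRNA measured by RT-PCR, 6-FAM primer-extension labeling, HpaI digestion and capillary electrophoresis; bidirectional fit versus DMSO baseline.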

[7] = ATG_E_Box_CIS: Attagene CIS-FACTORIAL HepG2 Assay for human Enhancer Box (E-box) (AID 2282936); conditions: HepG2 E-box cis-reporter transcription, actives raise or lower the signal
Method in brief: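 HepG2 cells transiently transfected with multiplexed cis-element reporter units sensing endogenous transcription factor activity; 24 h compound exposure. Reporter mRNA measured by RT-PCR, 6-FAM primer extension, HpaI digestion and capillary electrophoresis; bidirectional fit versus DMSO.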

[8] = ATG_M_61_CIS: Attagene CIS-FACTORIAL HepG2 Assay for M61 Transcription Factor (Internal Marker) (AID 2282937); conditions: HepG2 Attagene CIS-FACTORIAL M61 internal marker reporter; actives raise or lower the signal
Method in brief: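 Cells were transfected with reporter units under cis-regulatory promoters, treated with chemicals for 24 h, then lysed for RNA. Reporter transcripts were quantified by RT-PCR and capillary electrophoresis, and activity was fitted bidirectionally against DMSO.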

[9] = ATG_EGR_CIS: Attagene CIS-FACTORIAL HepG2 Assay for human Early Growth Response 1 (EGR1) (AID 2282938); conditions: HepG2 Attagene CIS-FACTORIAL EGR reporter mRNA; actives raise or lower the signal
Method in brief: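 Endogenous TF activity in HepG2 liver cells was gauged through cis-promoter reporter constructs transiently transfected. After 24 h dosing, reporter mRNA was quantified by RT-PCR and capillary electrophoresis, and curves fitted in both directions versus DMSO.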

[10] = ATG_Ets_CIS: Attagene CIS-FACTORIAL HepG2 Assay for human Erythroblast Transformation Specific (ETS) (AID 2282941); conditions: HepG2 ETS cis-reporter transcription, actives raise or lower the signal
Method in brief: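 After transient cis-reporter transfection, HepG2 cells receive test chemical for 24 h. Reporter mRNA levels, measured by RT-PCR and capillary electrophoresis fluorescence, are analysed bidirectionally relative to the DMSO baseline.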

[11] = ATG_FoxO_CIS: Attagene CIS-FACTORIAL HepG2 Assay for human Forkhead box O (FoxO) (AID 2282943); conditions: HepG2 Attagene cis-reporter, FoxO element, mRNA; actives raise or lower the signal
Method in brief: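 HepG2 cells transiently transfected with cis-promoter-driven multiple reporter transcription units; 24 h after chemical dosing, reporter mRNA quantified by RT-PCR, fluorescent primer extension, HpaI digestion and capillary electrophoresis. Bidirectional fitting versus DMSO baseline.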

[12] = ATG_GLI_CIS: Attagene CIS-FACTORIAL HepG2 Assay for human Zinc Finger Protein GLI1 (AID 2282945); conditions: HepG2, Attagene cis-factorial reporter mRNA, GLI element; actives raise or lower the signal
Method in brief: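 HepG2 cells transiently transfected with cis-promoter multiplexed reporter units report endogenous transcription factor activity. After 24 h chemical exposure, reporter mRNA was quantified by RT-PCR, 6-FAM labelling, HpaI digestion and capillary electrophoresis, with bidirectional fitting against DMSO.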

[13] = ATG_ISRE_CIS: Attagene CIS-FACTORIAL HepG2 Assay for human Interferon Regulatory Factor 1 (IRF1) binding to an Interferon-Stimulated Response Element (ISRE) (AID 2282948); conditions: HepG2 ISRE cis-reporter (Attagene), mRNA transcription readout; actives raise or lower the signal
Method in brief: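 Quantitation relies on labelled RT-PCR fragments separated by capillary electrophoresis. Human HepG2 cells bearing cis-promoter reporter constructs were treated 24 h; DMSO served as baseline for bidirectional fitting.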

[14] = ATG_M_32_CIS: Attagene CIS-FACTORIAL HepG2 Assay for M32 Transcription Factor (Internal Marker) (AID 2282949); conditions: HepG2 Attagene cis-factorial M32 reporter, mRNA; actives raise or lower the signal;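 note: background control marker of the multiplexed CIS panel rather than a real target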
Method in brief: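 Internal background marker read-out: RT-PCR/capillary electrophoresis fluorescence of reporter transcripts from transiently transfected HepG2 cells after 24 h chemical exposure. Activity fitted bidirectionally relative to DMSO negative control.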

[15] = ATG_M_06_CIS: Attagene CIS-FACTORIAL HepG2 Assay for M06 Transcription Factor (Internal Marker) (AID 2282950); conditions: HepG2 Attagene CIS-FACTORIAL M06 internal marker reporter; actives raise or lower the signal
Method in brief: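 Fluorescence-labelled RT-PCR products from cis-promoter reporter units, cut with HpaI and resolved by capillary electrophoresis, give the signal. Cells are human HepG2, dosed for 24 h. Serves as background control, fitted relative to DMSO.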

[16] = ATG_MRE_CIS: Attagene CIS-FACTORIAL HepG2 Assay for human Metal Responsive Element (MRE) (AID 2282954); conditions: HepG2 MRE cis-reporter transcription, Attagene multiplex; actives raise or lower the signal
Method in brief: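 HepG2 cells transiently transfected with multiple cis-element reporter units measure endogenous MTF1-driven transcription. After 24 h compound exposure, reporter mRNA is quantified by RT-PCR with 6-FAM labelling, HpaI digestion and capillary electrophoresis; bidirectional fits versus DMSO.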

[17] = ATG_PXRE_CIS: Attagene CIS-FACTORIAL HepG2 Assay for human Pregnane X Receptor Element (PXRE) (AID 2282957); conditions: HepG2 Attagene CIS-FACTORIAL PXRE reporter, mRNA; actives raise or lower the signal
Method in brief: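 HepG2 cells transiently transfected with cis-element-driven multiplexed reporter units; after 24 h chemical exposure, reporter mRNA measured by RT-PCR, 6-FAM labelling, HpaI digestion and capillary electrophoresis. Bidirectional fitting relative to DMSO.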

[18] = ATG_Sox_CIS: Attagene CIS-FACTORIAL HepG2 Assay for human SRY-box transcription factor (SOX) (AID 2282960); conditions: HepG2 Attagene cis-factorial SOX reporter, mRNA; actives raise or lower the signal
Method in brief: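 Transient MRTU transfection of HepG2; 24 h compound incubation; TriZol RNA, oligo(dT) RT, PCR, 6-FAM primer extension, HpaI cut, CE. Bidirectional fit, DMSO = baseline.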

[19] = molecular target: Transcription factor Sp1 (Homo sapiens) (UniProt P08047); experiment: ATG_Sp1_CIS: Attagene CIS-FACTORIAL HepG2 Assay for human Specificity Protein 1 (Sp1) (AID 2282961); conditions: HepG2 Sp1 cis-reporter transcription, actives raise or lower the signal
Sequence of Transcription factor Sp1 (Homo sapiens) (P08047 whole entry, looked up): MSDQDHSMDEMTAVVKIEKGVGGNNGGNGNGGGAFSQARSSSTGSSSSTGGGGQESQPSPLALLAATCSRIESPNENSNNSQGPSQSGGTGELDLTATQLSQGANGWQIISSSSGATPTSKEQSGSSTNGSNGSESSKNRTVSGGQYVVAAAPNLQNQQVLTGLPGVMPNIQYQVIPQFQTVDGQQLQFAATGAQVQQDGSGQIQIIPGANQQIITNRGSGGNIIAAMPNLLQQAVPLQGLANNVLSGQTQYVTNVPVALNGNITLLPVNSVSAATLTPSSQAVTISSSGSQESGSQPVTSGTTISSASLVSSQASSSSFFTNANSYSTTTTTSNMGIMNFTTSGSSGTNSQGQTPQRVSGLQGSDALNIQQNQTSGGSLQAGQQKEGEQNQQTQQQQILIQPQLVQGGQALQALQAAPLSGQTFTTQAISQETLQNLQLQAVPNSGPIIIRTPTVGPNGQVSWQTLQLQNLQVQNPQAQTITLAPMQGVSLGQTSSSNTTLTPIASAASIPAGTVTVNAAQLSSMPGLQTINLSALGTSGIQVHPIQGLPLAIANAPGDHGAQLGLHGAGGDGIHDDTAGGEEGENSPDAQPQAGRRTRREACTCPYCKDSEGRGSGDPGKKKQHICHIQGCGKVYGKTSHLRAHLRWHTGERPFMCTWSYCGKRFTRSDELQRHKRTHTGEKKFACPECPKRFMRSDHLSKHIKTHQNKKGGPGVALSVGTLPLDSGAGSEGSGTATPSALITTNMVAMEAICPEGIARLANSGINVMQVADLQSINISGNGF
Method in brief: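 Endogenous Sp1 activity was gauged in human liver HepG2 cells bearing transfected reporter units under a cis-regulating promoter. After 24 h dosing, reporter mRNA was quantified by RT-PCR with capillary electrophoresis, and activity fitted bidirectionally versus DMSO.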

[20] = ATG_SREBP_CIS: Attagene CIS-FACTORIAL HepG2 Assay for human Sterol Regulatory Element Binding (SREBP) (AID 2282962); conditions: HepG2 Attagene cis-factorial SREBP reporter, mRNA; actives raise or lower the signal
Method in brief: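 Twenty-four hours after chemical dosing of transfected HepG2 cultures, reporter RNA was converted to cDNA, amplified, end-labelled with 6-FAM and resolved by capillary electrophoresis. Responses were fitted relative to DMSO.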

Measured: AC50

CC(C)CC(=O)O
inactive: all assays above

CCCCCCCCCC/C=C/C1CC(=O)OC1=O (stereo not given)
inactive: all assays above

CCC(C)(CCC(C)C)C(=O)O (stereo not given)
inactive: all assays above

CNC[C@H](O)[C@@H](O)[C@H](O)[C@H](O)CO
active: [17] 26 µM
inactive: all other assays above

CCC(C)=NO
inactive: all assays above

CCCCCCC(O)CCCCCCCCCCC(=O)OC (stereo not given)
active: [17] 27.5 µM
inactive: all other assays above

OCCc1ccccn1
inactive: all assays above
